Compound activity as filed in PubChem BioAssay.
Compounds with a hit are over-represented: about 1.2% of the library has one in this group of screens.
TbPYK inhibitor = blocks Trypanosoma brucei pyruvate kinase. Q57TT1. actives 0.12% (n = 410,000). Potency, µM (doses to about 76.8 µM), for inactives: at the top dose activity, negative = inhibition, most hits filed as inhibitors. AID 624173. TbPYK enzyme, Kinase-Glo Plus ATP luminescence, 45 min; note: % is set by controls: 0 for no effect and ±100 for the full control effect; nearly all actives have a fitted effect of over 50% in size
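Enzyme and substrate buffer are dispensed first and compound is pin-transferred. ADP at 130 uM final then starts the reaction, which runs 45 min at room temperature. Detection reagent is added for 10 min before luminescence is imaged.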
NS1 inh = blocks influenza NS1 protein function | actives 0.4% (n = 270,000) | Potency, µM (top dose mostly 46.1 µM), for the others: at the top dose activity, positive = more growth; calls by dose curve; note: actives are rising curves; nearly all actives have a fitted effect of over 50% in size
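Growth recovery, yeast-based: influenza A NS1 expressed in S. cerevisiae causes slow growth, and suppressors are detected by OD600. The parent strain without NS1 is used as positive control.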
FBPA Giardia inh = inhibitors of Giardia lamblia fructose-1,6-bisphosphate aldolase; actives 0.71% (n = 290,000); purified Giardia FBPA; Potency, µM (top dose mostly 59.6 µM), without a hit: at the highest dose activity, negative = inhibition, most hits filed as inhibitors; A8B2U2; note: % is set by controls: 0 for no effect and ±100 for the full control effect; nearly all actives have a fitted effect of over 55% in size
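Giardia FBPA (40 nM reagent) was preincubated 10 min at RT with compound (up to 57.5 uM final), then substrate plus GAPDH/TPI/NAD/arsenate coupling system with diaphorase/resazurin was added; resorufin fluorescence (525/598 nm) was read after 20 min.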
AMA1 RON2 block = AMA1-RON2 (P. falciparum) interaction inhibition; AlphaScreen AMA1-biotinylated RON2 peptide binding; Potency, µM (doses to about 58.2 µM), without a hit: top-dose activity change, negative = inhibition, most hits filed as inhibitors; actives 0.2% (n = 360,000); AID 720542;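 note: 0% = vehicle wells and -100% = peptide control; nearly all actives have a fitted effect of over 45% in size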
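AMA1 (3D7) with his tag at 25 nM final met compounds first, then biotinylated RON2 peptide at 25 nM; detection used donor plus acceptor beads, 10 µg/mL apiece, read by AlphaScreen after 30 min at room temperature.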
LmPK inhibitor = inhibitors of Leishmania mexicana pyruvate kinase. Q27686. purified LmPK, Kinase-Glo ATP luminescence, 1 h. Potency, µM (highest dose often 57.5 µM), for the others: at the highest dose activity change, negative = inhibition, hits mostly inhibitors. actives 0.37% (n = 290,000). AID 1721; note: % is set by controls: 0 for no effect and ±100 for the full control effect
Target sequence (Q27686 whole entry, looked up): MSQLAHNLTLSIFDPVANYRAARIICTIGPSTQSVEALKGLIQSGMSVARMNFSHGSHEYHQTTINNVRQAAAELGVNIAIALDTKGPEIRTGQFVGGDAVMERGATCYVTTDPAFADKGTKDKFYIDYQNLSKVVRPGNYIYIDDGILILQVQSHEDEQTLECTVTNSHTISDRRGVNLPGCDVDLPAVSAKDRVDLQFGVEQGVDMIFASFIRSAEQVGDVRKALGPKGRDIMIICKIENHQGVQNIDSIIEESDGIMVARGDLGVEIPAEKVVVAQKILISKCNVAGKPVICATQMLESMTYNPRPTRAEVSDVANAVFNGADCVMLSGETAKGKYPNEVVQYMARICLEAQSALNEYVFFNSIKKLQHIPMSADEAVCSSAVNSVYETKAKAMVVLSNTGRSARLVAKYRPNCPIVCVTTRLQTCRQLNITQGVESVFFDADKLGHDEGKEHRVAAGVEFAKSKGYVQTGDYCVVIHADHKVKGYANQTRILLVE
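qHTS format; LmPK 0.1 nM; substrates PEP 0.5 mM and ADP 0.1 mM. One-hour room-temperature incubation, then coupled luciferase luminescence; 0.5 nM enzyme wells mark activation.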
* hit, by the source's call; ? = inconclusive; · = not tested or not shown; ! = not active in a repeat; [ ] = dose if it differs, or a comment. Unless noted, calls come from the whole dose curve; as a rule, active = well fitted curve in the direction sought with a large enough effect; inconclusive = small, poorly fitted or top-dose-only effect, or another doubt; inactive = no such curve, though single readings can be large; an effect the other way counts as inactive or inconclusive. Potency is the fitted concentration of half-maximal effect.

SMILES | TbPYK inhibitor | NS1 inh | FBPA Giardia inh | AMA1 RON2 block | LmPK inhibitor
CC(=N/O)/C(C)=N\NC(=O)c1ccccn1 | -11.1% | · | -15.5% | 80.7% | -2.7%[11.5 µM]
N#Cc1nc(NCC2CC2)nc(Nc2ccccc2)n1 | · | · | 0.2% | · | ·
Cc1ccc(C2C3=C(CC(C)(C)CC3=O)Nc3[nH]c(=S)[nH]c(=O)c32)cc1 (stereo unspecified) | 0.4% | 8.91µM* | ? | 3.2% | 1.0%
S=c1[nH]nc(-c2cccc3ccccc23)n1-c1cccnc1 | ? | 11.5% | -1.8% | 48.3% | 12.6µM*
CCN1/C(=C/C(C)=C/c2sc3ccccc3[n+]2CC)Sc2ccccc21 | ? | 10.2% | -7.7% | 28.2µM* | -14.0%
Cc1ccc(-n2nnc(-c3nccs3)n2)cc1 | ? | -8.7% | 1.9% | 1.4% | 14.1µM*
COc1ccc(NC(=O)Nc2ccccc2C(N)=O)cc1 | -29.5% | -6.1% | 0.2% | 2.9% | 14.1µM*
Cc1cc(C)c(NC(=S)NCC2CCN(C(C)c3ccccc3)C2)c(C)c1 (stereo unspecified) | ? | · | 1.99µM* | -17.5% | -2.1%
O=S(=O)(O)c1ccc(Cl)c(Cl)c1 | 0.6% | · | · | -4.8% | ·
N#CCCN(CC#Cc1ccccc1)OCc1ccccc1 | · | · | 1.7%[12.9 µM] | · | ·
S=c1[nH]nc(-c2ccccn2)n1/N=C/c1ccc(Cl)cc1 | ? | 1.8% | ? | 10.2% | 10.1%
O=C1c2ccccc2C(=O)c2c(Nc3ccc4c5c(cccc35)C(=O)c3ccccc3-4)cccc21 | · | 0.6% | · | · | ·
O=S(=O)(Nc1cc(O)cc2cccnc12)c1ccc(Cl)s1 | · | · | 3.15µM* | · | ·
CN(Cc1ccccc1)C(=S)NC(=O)c1ccc(-c2ccccc2)cc1 | -2.2% | -15.7% | 24.9% | 59.6% | 6.4%
Cc1ccc(NC(=O)Nc2ccccc2C(N)=O)cc1 | -16.6% | -2.8% | -2.2% | -6.9% | 15.8µM*
COc1cc(N2C(=O)C=CC2=O)ccc1N1C(=O)C=CC1=O | 4.47µM* | · | · | -3.9% | ·
COc1ccc(-c2n[nH]c(=S)n2-c2ccccc2C)cc1 | ? | -43.6% | 24.0% | 48.9% | 28.2µM*
O=C(Nc1ccc(OCc2ccccc2)cc1)c1ccccc1 | -2.6% | · | 0.9% | -4.9% | -15.8%
S=c1[nH]nc(-c2ccc3ccccc3n2)n1-c1ccc2ncccc2c1 | 3.98µM* | 24.7% | 1.5% | 6.3% | 14.1µM*
O=C(NC1=C(Nc2ccc(Cl)cc2)C(=O)c2ccccc2C1=O)c1ccccc1 | ? | -12.8% | ? | -4.8% | ?
O=S(=O)(Nc1ccccc1N1CCCCC1)c1ccc(Cl)s1 | ? | 7.1% | -27.9% | -12.9% | 14.2%
COc1ccc(CN2CCC(N3CC(C)OC(C)C3)CC2)c(OC)c1OC (stereo unspecified) | -7.8% | 1.9% | ? | 12.6µM* | -0.6%
COc1ccc(Cn2ccc3nc(C)c(C(=O)N4CCN(c5cccc(OC)c5)CC4)cc3c2=O)cc1 | 4.0% | · | · | · | ·
Cc1ccccc1NC(=O)Nc1ccccc1C(N)=O | -2.2% | -4.6% | -2.3% | -0.9% | 2.8%
NOCc1ccccc1 | · | · | -19.5% | · | ·
SMILES | TbPYK inhibitor | NS1 inh | FBPA Giardia inh | AMA1 RON2 block | LmPK inhibitor
O=C(O)c1ccc(N2Cc3ccccc3C2)cc1O | ? | ? | 1.0% | 16.1% | 14.1µM*
O=c1c2c([N+](=O)[O-])cc([N+](=O)[O-])cc2sn1Cc1ccccc1 | 1.58µM* | -59.2% | -22.7% | -19.8% | -6.0%
CCOc1ccccc1CN1CCC(O)CC1 | -5.2% | 1.5% | -17.4% | -12.2% | 1.7%
O=C(CSCc1ccccc1Cl)N1CCN(c2ccc(F)cc2)CC1 | -0.6% | · | · | · | ·
Cc1nn2c(=O)cc(COC(=O)c3ccc(NC(=O)c4cccc(Br)c4)cc3)nc2s1 | -2.2% | · | · | · | ·
Cc1ccc(N=Nc2cc(C)ccc2N)cc1 | -21.8% | -6.5% | -1.4% | 31.6µM* | 14.1µM*
COc1ccc(Oc2ncc3nc(-c4cn(C)c5ccccc45)c(=O)n(C4CC4)c3n2)cc1 | · | · | -2.8% | · | ·
CN(C)C(=O)Oc1ccc(OCc2nc3ccccc3[nH]2)cc1 | ? | -4.4% | 3.3% | 5.3% | 7.08µM*
COc1ccc(OC)c(-n2c(-c3cc(-c4ccccc4)n[nH]3)n[nH]c2=S)c1 | ? | -17.2% | 11.3% | 17.8% | 10µM*
COc1ccccc1-n1c(-c2ccccc2)n[nH]c1=S | 6.31µM* | 10.6% | -7.6% | 35.3% | -15.8%
Fc1ccc(-n2c(-c3ccc4ccccc4n3)n[nH]c2=S)cc1Cl | -26.5% | · | -5.9% | 163.0% | 7.8%
O=C1C2C3C=CC(C3)C2C(=O)N1CNc1ccc(O)cc1 (stereo unspecified) | · | -4.5% | 3.15µM* | · | -2.8%
COc1cc(OC)cc(C(=O)NCc2n[nH]c(=S)n2-c2ccccc2OC)c1 | 11.2µM* | -9.4% | -16.6% | 5.9% | ?
O=C(Nc1ccccc1)c1ccc2c(c1)OCCO2 | -16.6% | -175.8% | -2.1% | 0.0% | 14.1µM*
Cc1cc(C(=O)Nc2ccc(OCc3ccccc3)cc2)c(C)o1 | -19.8% | -5.4% | -1.6% | -8.3% | 7.94µM*
CC(C)c1cc2c(c(O)c1O)[C@@]1(C(=O)O)CCCC(C)(C)[C@@H]1CC2 | · | · | 9.98µM* | · | ·
CCN(CC)S(=O)(=O)c1cccc(-c2n[nH]c(=S)n2CC(C)C)c1 | 8.91µM* | · | 4.5% | 91.5% | ?
Cc1ccccc1-n1c(-c2cccnc2)n[nH]c1=S | ? | 1.9% | ? | -3.1% | 11.2µM*
COC1CC2CCC(C)[C@](O)(O2)C(=O)C(=O)N2CCCCC2C(=O)OC(C(C)CC2CCC(O)C(OC)C2)CC(=O)C(C)/C=C(/C)C(O)C(OC)C(=O)C(C)CC(C)C=CC=C/C=C\1C (stereo partly specified) | 7.2% | · | · | · | ·
COc1ccc(-c2cc(-c3ccccc3)n[nH]2)c(O)c1 | -4.1% | -59.6% | -1.2% | 88.1% | 0.7%
C[n+]1cc2c3c(ccc2c2ccc4cc5c(cc4c21)OCO5)OCO3 | -15.3% | 22.3% | 6.29µM*! | · | ·
O=C(NC1=C(NC2CCS(=O)(=O)C2)C(=O)c2ccccc2C1=O)c1ccccc1 (stereo unspecified) | -22.0% | -8.0% | 1.26µM* | 2.3% | 0.5%
CC(C)(C)C(=O)Oc1ccc(S(=O)(=O)Nc2ccccc2C(=O)NCC(=O)O)cc1 | -9.8% | · | · | · | ·
COC(=O)c1sc(NC(=S)NC(=O)c2ccc(F)cc2)nc1C | · | · | -0.1% | · | 1.6%
O=c1c2c([N+](=O)[O-])cc([N+](=O)[O-])cc2sn1-c1ccc(Br)cc1 | 3.98µM* | -5.2% | ? | -1.6% | 0.6%
